# Measured values as given in PubChem BioAssay (EPA / NIEHS).
# Calls of active or inactive are those of the source. Rule for the calls: active = hit-call score of the fitted dose curve at least 0.9, where 1 is the maximum; inactive = score below 0.9.
# Read-out: CYP2C8 (gene 1558)
# Test: LTEA_HepaRG_CYP2C8: Life Technologies and Expression Analysis (LTEA) Assay for CYP2C8 using HepaRG (AID 2283483)
# Conditions: mRNA level, 48 h; actives raise or lower the signal
# Experimental: LTEA_HepaRG is a cell based, multiplexed-readout assay that uses HepaRG, a human liver cell line, with measurements taken at 48 hours after chemical dosing on a 96-well plate.LTEA_HepaRG_CYP2C8 is one of 102 assay component(s) measured in the LTEA HepaRG cell culture assay. It is a marker of NR mediated metabolism.Data from the assay component LTEA_HepaRG_CYP2C8 was analyzed into 1 endpoint. This assay endpoint, LTEA_HepaRG_CYP2C8, was analyzed with bidirectional fitting relative to DMSO as the negative control and baseline of activity. Using a type of inducible reporter, measures of mRNA induction for gain or loss-of-signal activity can be used to understand regulation of transcription factor activity. To generalize the intended target to other relatable targets, this assay endpoint is annotated to the cyp intended target family, where the subfamily is xenobiotic metabolism.
# A total of 1060 chemcials from the ToxCast library were tested in eight-point concentration-response experiments. Cell culture and cytotoxicity assays were conducted at Thermo Fisher Scientific's Custom Services facility (Madison, WI). A single lot of human HepaRG cells (Thermo Fisher Scientific, Frederick, MD) was used for the cell culture experiments. 96-well format collagen type I coated plates of human HepaRG cells were prepared using established methods. Briefly, cryopreserved HepaRG cells were thawed, plated at a density of approximately 100,000 cells/well in HepaRG Thaw, Plate, and General Purpose media (HPRG770, Thermo Fisher Scientific), and incubated for 48 hours. 0.5% DMSO was selected as vehicle control to balance the requisite need of DMSO in HepaRG cultures to maintain differentiation (for example, baseline metabolism, proportions of hepatocytes vs. cholangiocytes), while enabling further hepatic receptor pathway activation (for example, PXR and CAR) in response to chemical exposure. 48 hours after plating, the culture medium was replaced with HepaRG Serum-Free Incudtion Media. Cells were exposed to each test chemical in duplicate and maintained in CO2 incubators for another 48 hours. Chemical plates were thawed to room temperature and 200x concentrations of treatment groups were prepared. 8-point conentration-reponse curves were made with the highest exposure at 100 uM, followed by half-log dilutions, all in 0.5% DMSO. Each test plate contained variouse controls, induction positive controls (1mM phenobarbital), cytotoxicity positive controls ([…] aflatoxin B1), vehicle controls (0.5% DMSO), and total lysis controls (0.5% DMSO). Cell morphology images were taken using an Essen IncuCyte FLR automated microscope, with six 96-well plates imaged in about 24 minutes. Images were captured and exported and JPEG files. Spent culture media was transfered to black-well plates for the LDH assay, and remaining media was sorted at -80 C for later use. Cells were treated with RLT buffer and frozen until shipped for gene expression analysis. Total RNA was isolated from the cell suspension in 75 uL of Buffer RLT (Qiagen, Germantown, MD 20874) by Quintiles/Expression Analysis (Durham, NC) using a custom isolation procedure. Total RNA from each plate well was transferred to a preamplification plate. Fluidigm's 96.96 Dynamic ArrayTM (Fluidigm, Amsterdam, the Netherlands) technology was used for gene expression analyses by quantitative reverse transcription polymerase chain reaction (qRT-PCR, performed by Quintiles/Expression Analysis, Durham, NC)89. Standard TaqManTM Assays (Applied Biosystems/ThermoFisher Scientific, Foster City, CA) were used to assess the expression of 93 genes selected based on their selectivity and sensitivity to important hepatic receptors known to be modulated by environmental chemicals; importance in human hepatocyte functionality; and hepatotoxicity. […]
SMILES,outcome,AC50
COC(=O)CCC(=O)OC,inactive,
CCCCCCCCCCCCCCCCO,inactive,
NC1CCCCC1,inactive,
Nc1nc(Cl)nc2c1ncn2[C@H]1C[C@H](O)[C@@H](CO)O1,,1 µM (active)
CC(C)c1cccc(C(C)C)c1,inactive,
Oc1ccccc1O,inactive,
O=C(NS(=O)(=O)/C=C/c1cccs1)c1ccc(F)cc1Br,inactive,
O=C1O[C@H]([C@H](O)CO)C(O)=C1O,inactive,
CC(C)COC(=O)CCCCC(=O)OCC(C)C,inactive,
CN(C)CCCN(C)CCCN(C)C,inactive,
C=CCc1ccc(OC)c(OC)c1,inactive,
OCC(O)CO,inactive,
C#CC(O)C(CC)CCCC (stereo not given),inactive,
O=C1c2c(O)cccc2Cc2cccc(O)c21,inactive,
CC(C)(O)c1ccc(CNC(=O)c2cccnc2Oc2ccc(F)cc2)cc1,inactive,
Cc1cn([C@H]2C=C[C@@H](CO)O2)c(=O)[nH]c1=O,inactive,
CCCCC(CC)COP(=O)(OCC(CC)CCCC)OCC(CC)CCCC (stereo not given),inactive,
CO[C@@H]1COCC[C@@H]1N[C@@H]1CC[C@@](C(=O)N2CCc3ncc(C(F)(F)F)cc3C2)(C(C)C)C1,inactive,
CC(C)OC(=O)C(C)(C)Oc1ccc(C(=O)c2ccc(Cl)cc2)cc1,inactive,
CC(C)NCC(O)c1ccc(O)c(O)c1 (stereo not given),inactive,

SMILES,outcome,AC50
O=C(O)CC(O)(CC(=O)O)C(=O)O,inactive,
O=C(O)c1cccnc1,inactive,
c1ccc2occc2c1,inactive,
C=CCCCCCCCCCCCC,inactive,
CCCCCCCC(=O)OC,,12 µM (active)
CC(=O)OC1CC(C)OC(C)O1 (stereo not given),inactive,
CCCC(=O)O,inactive,
O=C1OC(c2ccc(O)cc2)(c2ccc(O)cc2)c2ccccc21,,78.7 µM (active)
S=c1[nH]c2ccccc2s1,inactive,
CSc1ccc(Oc2ccc(S(N)(=O)=O)cc2CN(C)C)cc1C,inactive,
N[C@@H](Cc1c[nH]c2ccccc12)C(=O)O,inactive,
Nc1nc(=S)c2[nH]cnc2[nH]1,,32.2 µM (active)
CC(=O)OCC(COC(C)=O)OC(C)=O,inactive,
CCCCCCCCCCCCCCOS(=O)(=O)O,,12.6 µM (active)
Cc1ccc(-c2cc(C(F)(F)F)nn2-c2ccc(S(N)(=O)=O)cc2)cc1,inactive,
Cc1occc(=O)c1O,inactive,
Cc1cc(SC2=C(O)C[C@@](CCc3ccc(N)cc3)(C(C)C)OC2=O)c(C(C)(C)C)cc1CO,,3.03 µM (active)
Cc1c(C)c2c(c(C)c1O)CCC(C)(COc1ccc(CC3SC(=O)NC3=O)cc1)O2 (stereo not given),inactive,
CCN(CC)CCOc1ccc(C(=C(Cl)c2ccccc2)c2ccccc2)cc1,inactive,
NCCOCCOCCN,inactive,
